High-throughput results (PubChem BioAssay)
Hits are enriched below; roughly 7.9% of the tested compounds scored in any of these assays.
HT1080NT lethal: kills 2HG-producing HT-1080-NT fibrosarcoma cells; HT-1080-NT fibrosarcoma viability, CellTiter-Glo ATP luminescence, 48 h; Potency, µM (titrated, usually from 46.1 µM), for the others: top-dose activity, negative = less viability, usual class: cytotoxic; 360,000 tested, 1.6% active; AID 686970;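 also: NT is the 2HG producing partner of a matched IDH1 knockdown line; 0% = DMSO-treated cells and -100% = media-only wells without cells; nearly all actives have a fitted effect of over 55% in size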
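HT-1080-NT; 750 cells/well; 5% FBS RPMI; 48 h compound, 37 degrees C; CellTiter-Glo luminescence; curve fitting and curve-class assignment.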
HT1080 IDH1KD tx: toxicity to HT-1080 IDH1 knockdown cells (counter line) | 360,000 tested, 2% active | HT-1080 IDH1 knockdown viability, ATP luminescence, 48 h | Potency, µM (series often up to 46.1 µM), for inactives: at the highest dose activity, negative = toxicity, actives largely listed as cytotoxic;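 also: 0% = DMSO wells and -100% = cell-free medium wells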
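HT-1080-IDH1KD cells (IDH1 knocked down), 750/well in RPMI with 5% FBS, treated with compound 48 h at 37 degrees C. Viability by CellTiter-Glo luminescence, normalised to DMSO and no-cell wells; concentration-response curves classed.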
KB-V1 MDR tox: KB-V1 MDR subline cytotoxicity; KB-V1 MDR cells viability, CellTiter-Glo, 72 h; Potency, µM (top dose mostly 46.1 µM), actives largely listed as cytotoxic; 400,000 tested, 3.4% active; also: % is scaled to controls: 0 for no effect and ±100 for the full control effect; nearly all actives have a fitted effect of over 60% in size
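Compound-treated KB-V1 multidrug-resistant cells, 72 h, 37 degrees C; viability by CellTiter-Glo. Fitted qHTS curves give the values.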
SW480 rereplic: induces DNA re-replication in SW480 colon adenocarcinoma cells; 340,000 tested, 1.8% active; Potency, µM (highest dose often 46.1 µM), for inactives: top-dose re-replication activation, actives largely listed as activators; AID 624297; SW480 DNA re-replication, Hoechst DNA content imaging, 48 h; also: % of control where 0% means no effect; nearly all actives have a fitted effect of over 55% in size
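First, 250 cells per well were seeded. Next, compound or vehicle (23 nL) was pinned in, plates sat 48 hr at 37 C. Finally Hoechst was added for 40 min before fluorescence scanning.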
MCF10A rereplic: induces DNA re-replication in MCF 10a normal breast cells | 350,000 tested, 2.9% active | AID 624296 | MCF 10A DNA re-replication, Hoechst nuclear intensity, 48 h | Potency, µM (highest dose often 46.1 µM), inactives show top-dose activity, positive = re-replication, hits mostly activators; also: % of control where 0% means no effect; nearly all actives have a fitted effect of over 50% in size
KB-3-1 tox: kills parental KB-3-1 adenocarcinoma cells. KB-3-1 viability, CellTiter-Glo ATP luminescence, 72 h. Potency, µM (series often up to 46.1 µM), hits mostly cytotoxic. 400,000 tested, 1.4% active. AID 1347075; also: % is scaled to controls: 0 for no effect and ±100 for the full control effect; nearly all actives have a fitted effect of over 60% in size
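Cytotoxicity in the drug-sensitive parental line KB-3-1 was scored as loss of CellTiter-Glo luminescence following 72 h incubation with compound. Values come from curve fitting of normalized concentration-response data.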
The depositor's hits bear a star; i = inactive; ? = inconclusive; . = no result shown; ! = repeats disagree; [ ] = another dose, or the depositor's remark. Calls follow the shape of the dose curve; as a rule, active = well fitted curve in the direction sought with a large enough effect; inconclusive = small, poorly fitted or top-dose-only effect, or another doubt; inactive = no such curve, though single readings can be large; an effect the other way counts as inactive or inconclusive. Potency is read from the fitted curve at half-maximal effect.

SMILES	HT1080NT lethal	HT1080 IDH1KD tx	KB-V1 MDR tox	SW480 rereplic	MCF10A rereplic	KB-3-1 tox
COC(=O)c1sc2nc(CSc3ccc(Br)cc3)[nH]c(=O)c2c1C	1%	0%	i	-4%	15µM*	i
O=C(CN1CCCCC1)Nc1ccccc1Oc1ccccc1	?	-2%	i	-122%	18µM*	i
COc1ccc([C@H]2C[C@H](O)[C@@H](n3cc(-c4ccc(F)cc4)nn3)CN2Cc2cccs2)cc1	2.9µM*	4.6µM*	?	.	.	?
Nc1cccc2nsnc12	?	-29%	i	-31%	?	i
Cc1ccc([N+](=O)[O-])cc1NC(=O)CCCOc1ccccc1	27%	18%	10µM*	-3%	9%	i
Cc1ccc(C)c(N(CC(=O)NC2CCCC2)C(=O)CCCC(=O)Nc2ccccn2)c1	10%	16%	i	2%	-5%	i
COc1ccc(CCNC(=O)C(=O)NCc2ccccc2)cc1OC	16µM*	21µM*	?	18µM*	?	21µM*
C=CCn1c(SCc2nc3ccccc3[nH]2)nnc1-c1cccc(OC)c1	-17%	-7%	3.7µM*	-14%	8%	i
COc1ccc(OC)c(CN2CCN(C(=O)[C@@H](NC(=O)c3cccc(C)c3)C(C)C)CC2)c1	-10%	-2%	9.2µM*	7%	?	i
Cc1ccc(C)c(NC(=O)C(Sc2nncn2C)c2ccccc2)c1 (stereo unspecified)	4%	12%	15µM*	-5%	-4%	i
N#CC1=C(N)C(C#N)(C#N)[C@H](c2ccoc2)[C@H]2CN(Cc3ccccc3)CC=C12	?	2.6µM*	?	16µM*	7.3µM*	5.2µM*
Cc1ccc(C)c(NC(=O)Cn2nnc(C(=O)NCc3ccco3)c2N)c1	?	?	?	?	-1%	?
O=C(COC(=O)C1(c2ccccc2F)CCCC1)N1CCc2ccccc21	12%	20%	i	2%	-5%	i
COc1ccc(S(=O)(=O)N(C)CC(=O)Nc2c(F)cccc2F)cc1	4%	-1%	?	18µM*	8.2µM*	i
CC(=O)Nc1cccc(OCCCNC(=O)c2ccc(C(C)(C)C)cc2)c1	?	15µM*	i	4%	0%	?
CCCCC(=O)Nc1ccc(Br)cn1	2%	9%	i	-6%	-7%	i
CCc1ccc(/C=C/C(=O)c2c(C)cc(C)[nH]c2=O)cc1	15µM*	23µM*	?	?	18µM*	23µM*
Nc1ccc(S(=O)(=O)O)cn1	1%	3%	i	1%	-3%	i
N#CCCn1nc(-c2ccccc2)cc1Nc1ccccc1NC(=O)C(F)(F)F	0%	12%	21µM*	0%	-2%	i
COc1ccc(C(=O)NCc2cc(C)nc3ccccc23)cc1	?	?	i	?	?	18µM*
CC1=C(C(=O)N2CCCCCC2)CC(CC(=O)NCCCCc2ccccc2)C(=O)N1CCC1=CCCCC1 (stereo unspecified)	?	?	16µM*	.	.	?
COc1ccc(CCNC(=O)CSc2cn(CCNC(=O)c3ccc(OC)c(OC)c3)c3ccccc23)cc1OC	.	.	i	.	.	i
O=C(CN1C(=O)CCC1=O)NNc1ccc2ccccc2c1	2.9µM*	2.3µM*	i	-67%	?	i
Cn1c(SCc2cc(=O)n3cc(Br)ccc3n2)nnc1C1COc2ccccc2O1 (stereo unspecified)	0%	9%	12µM*	-2%	0%	i
COc1cc(S(=O)(=O)Nc2cc(C)cc(C)c2)ccc1F	?	?	23µM*	?	?	i
SMILES	HT1080NT lethal	HT1080 IDH1KD tx	KB-V1 MDR tox	SW480 rereplic	MCF10A rereplic	KB-3-1 tox
COc1ccc(NC(=O)CSc2nnc(CNC(=O)COc3ccc(Cl)cc3)o2)cc1	5%	6%	i	-2%	1%	i
COC(=O)c1c(-c2cccc3ccccc23)csc1NC(=O)Cc1ccc(OC)c(OC)c1	-24%	?	i	?	?	?
CSc1ccccc1NC(=O)Nc1cccc(Cl)c1Cl	-2%	-23%	?	6%	23µM*	i
O=[N+]([O-])c1ccc(Nc2c3ccccc3nc3ccccc23)cc1	?	?	i	3%	5%	i
CN(C)CC(C)(C)NS(=O)(=O)c1ccc(Cl)cc1	10%	1%	i	?	15µM*	i
CCN1C(=O)N[C@@H](c2cccc(C(F)(F)F)c2)[C@H](C(=O)OC)[C@H]1C	20%	-2%	i	0%	2%	i
CN(CC(=O)Nc1ccc(Cl)cc1)C(=O)c1ccc(S(=O)(=O)Nc2ccccc2)cc1	13µM*	16µM*	i	-25%	?	i
CCN(Cc1ccncc1)C(=O)CC1C(=O)NCCN1Cc1ccc(F)c(F)c1 (stereo unspecified)	-2%	-2%	i	?	5%	i
COc1ccc(-c2noc(-c3ccc(NCc4cccnc4)c([N+](=O)[O-])c3)n2)cc1OC	.	.	i	.	.	i
COc1ccc(OC)c(NS(=O)(=O)c2ccc(NC(C)=O)cc2)c1	-12%	-27%	21µM*	23%	?	?
CSCCNC(=O)C1(C)CCN1C(=O)c1sccc1C (stereo unspecified)	2%	22%	i	.	.	i
O=C1NC(Cc2ccccc2)c2nc3ccc(Cl)cc3c(=O)n2-c2ncccc21 (stereo unspecified)	-24%	-17%	i	.	.	i
O=C(Cn1c(=O)n(-c2ccc(Cl)cc2)c(=O)c2sc3ccccc3c21)NC1CCCCC1	.	.	i	.	.	i
Cc1ccc(S(=O)(=O)c2cc3c(=O)n4ccccc4nc3n(CCCN3CCOCC3)c2=N)cc1C	6%	1%	i	23µM*	23µM*	i
CN(CC(=O)Nc1ccccc1Br)C(=O)c1cccc(S(=O)(=O)NCc2ccccc2)c1	-3%	-17%	?	-3%	0%	i
Cc1ccc(CCNS(=O)(=O)c2ccc3c(c2)NC(=O)C(C)C(=O)N3)cc1 (stereo unspecified)	7%	-8%	?	0%	14%	i
CCOc1ccc(N(CC(=O)NCc2ccc(Cl)cc2)S(=O)(=O)c2ccccc2)cc1	-4%	-15%	i	-8%	2%	i
COC(=O)C1=C(C)NC(=O)CC1c1cc2c(cc1Br)OCO2 (stereo unspecified)	4%	5%	i	-7%	4%	i
